Shown are actives, neighbours in structure and some others; about 17% of the full set was active somewhere.
TDP1 cell CPT: growth inhibition of DT40 Tdp1-/-;hTDP1 cells with camptothecin (screen for TDP1 inhibitors); hit rate 12% among 420,000; Potency, µM (doses to about 46.2 µM), usual class: inhibitors; chicken DT40 Tdp1-/-;hTDP1 cells + 20 nM CPT, ATP luminescence, 48 h; further: nearly all actives have a fitted effect of over 55% in size
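Chicken DT40 Tdp1-/- cells stably complemented with human TDP1 were seeded at 400 cells/well in medium containing 20 nM camptothecin, exposed to pin-transferred compounds, and grown at 37 °C for at least 48 hr. Viability was read as ATP luminescence.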
TDP1 cell noCPT: qHTS for Inhibitors of human tyrosyl-DNA phosphodiesterase 1 (TDP1): qHTS in cells in absence of CPT | DT40 Tdp1-/- hTDP1 cells, no CPT, ATP luminescence, 48 h | Potency, µM (top dose mostly 46.2 µM), usual class: inhibitors | hit rate 15% among 420,000; further: nearly all actives have a fitted effect of over 55% in size
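Growth of hTDP1-complemented DT40 Tdp1-knockout cells is measured by ATP luminescence after at least 48 hr compound exposure at 37 °C, with DMSO substituting for the 20 nM CPT used in the parallel screen.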
HT1080NT lethal: kills 2HG-producing HT-1080-NT fibrosarcoma cells; hit rate 1.6% among 360,000; AID 686970; HT-1080-NT fibrosarcoma viability, CellTiter-Glo ATP luminescence, 48 h; Potency, µM (titrated, usually from 46.1 µM), most hits filed as cytotoxic;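 further: NT is the 2HG producing partner of a matched IDH1 knockdown line; nearly all actives have a fitted effect of over 55% in size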
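Viability by CellTiter-Glo luminescence after 48 h compound exposure at 37C of HT-1080-NT cells (750/well, RPMI, 5% FBS). % activity scaled between DMSO wells and medium-only wells, then curve-fitted and categorized by curve class.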
HepG2 viability: HepG2 cytotoxicity, counter-screen for TGF-b inhibitors. HepG2 CAGA-GFP viability, ATP luminescence, 18 h. Potency, µM (highest dose often 46.1 µM), actives largely listed as cytotoxic. hit rate 0.76% among 410,000. AID 588856
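HepG2 CAGA-GFP cells (1000/well, DMEM with 1% FBS) received compound, then TGF-beta at 500 pg/mL final, and were incubated 18 hours at 37 degrees C. Viability was read by CellTiter-Glo luminescence. Media-only wells were set as complete cell-killing and DMSO as no toxicity.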
HT1080 IDH1KD tx: HT-1080 IDH1 knockdown cell toxicity (counter line). hit rate 2% among 360,000. AID 686971. HT-1080 IDH1 knockdown viability, ATP luminescence, 48 h. Potency, µM (top dose mostly 46.1 µM), hits mostly cytotoxic
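After a 2 h attachment period, IDH1KD HT-1080 cells took pin-transferred compound for 48 h at 37 °C; ATP-based luminescence after 10 min room-temperature reagent incubation reported viability.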
TGFb inhibitor: inhibitors of TGF-b signaling; hit rate 1.2% among 410,000; Potency, µM (series often up to 46.1 µM), hits mostly inhibitors; HepG2 CAGA-GFP TGF-b/SMAD3 reporter, GFP fluorescence, 18 h; TGF-beta stimulated, 500 pg/mL final; AID 588855; further: nearly all actives have a fitted effect of over 65% in size
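HEPG2 CAGA-GFP, 1000 cells/well; 2 h settle, 37 C; cpd via pin tool; TGF-b 500 pg/mL final; 18 h, 37 C; GFP imaging ex488/em500-530; %Activity normalised to -TGF-b and +DMSO controls; CRC fit, curve class.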
Numbers stand for hits; - = inactive; ? = inconclusive; . = no result given. The call rests on the fitted dose curve; in most records, active means well fitted curve in the direction sought with a large enough effect; inconclusive means small, poorly fitted or top-dose-only effect, or another doubt; inactive means no such curve, though single readings can be large; an effect the other way counts as inactive or inconclusive.

SMILES	TDP1 cell CPT	TDP1 cell noCPT	HT1080NT lethal	HepG2 viability	HT1080 IDH1KD tx	TGFb inhibitor
CCSc1cc(N2CCOCC2)nc(-c2ccccc2)n1	-	-	-	-	-	-
COc1ccc(-c2ccc(C(=O)Nc3cccc(N(C)C)c3)c3occc23)c(C)c1	?	?	-	-	-	-
CCc1cccc(CC)c1NC(=O)CSc1nc2ccc(N3C(=O)C4C5C=CC(C5)C4C3=O)cc2s1 (configuration not stated)	21µM	18µM	-	-	?	?
COc1ccc(S(=O)(=O)N2CCC(C(=O)N3CCCCC3)CC2)cc1Cl	?	-	-	-	-	-
COc1ccc(CC(=O)Nc2cc(S(=O)(=O)N3CCCCC3)ccc2C)cc1	?	21µM	-	-	-	-
COc1ccc(OC)c(-c2cc(C(=O)Nc3c(C)nn(Cc4ccccc4C)c3C)no2)c1	10µM	10µM	-	-	-	-
COc1cc(C2c3c(-c4cc(Cl)c(C)cc4O)n[nH]c3C(=O)N2Cc2cccnc2)ccc1O (configuration not stated)	-	?	-	-	-	-
COc1cccc(-c2nnc(NC(=O)c3ccc4ncsc4c3)o2)c1	16µM	15µM	-	-	?	-
C=CCn1c(SCC(=O)N2CCc3ccccc3C2)nc2sc(CC)cc2c1=O	?	?	-	-	-	-
Cc1ccc(S(=O)(=O)c2nc(-c3ccccc3Br)oc2N(C)C)cc1	21µM	?	-	-	?	?
CC1=C(C(=O)Nc2ccccc2C(F)(F)F)C(c2sccc2C)NC(=S)N1 (configuration not stated)	6.5µM	16µM	-	-	-	-
CCc1ccc(N(C)S(=O)(=O)c2ccc3[nH]cc(C(=O)NCC4CCCO4)c(=O)c3c2)cc1 (configuration not stated)	?	14.6µM	.	-	.	?
OC(CN(Cc1ccccc1)Cc1ccccc1)c1ccccc1 (configuration not stated)	16µM	18µM	-	-	?	-
COc1ccc(S(=O)(=O)Nc2ccc(N3CCOCC3)cc2)cc1	-	-	-	-	-	-
CC(COc1ccc(/C=C/c2ccccc2)cc1)[N+](C)(C)C (configuration not stated)	4.1µM	3.3µM	?	-	?	-
O=[N+]([O-])c1ccccc1-c1ccc(C(=S)N2CCCC2)o1	25.9µM	?	-	-	-	?
COc1ccc(N2CCN(CCCNC(=O)c3cnn(-c4ccc(F)cc4)c3-n3cccc3)CC2)cc1	.	.	.	-	.	-
CN1CCN(c2ncc3c(n2)CCN(Cc2cc(Br)cs2)C3)CC1	16µM	?	.	-	.	-
Cc1ccc(C(=O)c2oc3ccccc3c2NC(=O)Cc2ccccc2)cc1	.	.	.	-	.	-
COc1nccnc1NS(=O)(=O)c1ccc(N=Cc2c(C)[nH]n(-c3ccc(C)c(C)c3)c2=O)cc1	8.2µM	9.2µM	10µM	10µM	7.9µM	?
COc1ccc(S(=O)(=O)Nc2ccccc2C(=O)N2CCOCC2)cc1Cl	-	-	-	-	-	-
CCOC(=O)N1CCC(NC(=O)c2cc(C(=O)NC3CCN(Cc4ccccc4)CC3)ccc2CO)CC1	1.8µM	-	-	-	-	-
Cc1[nH]c2ccccc2c1C(=O)C(=O)NC1CC(=O)N(c2cccc(F)c2)C1 (configuration not stated)	-	?	.	-	.	-
C[C@H](NC(=O)[C@@H]1CCCN1C(=O)[C@@H]1CCCN1C(=O)c1cccc(Cl)c1)c1ccccc1	?	-	-	.	-	.
CCOc1cc(N2CCOCC2)c(OCC)cc1NC(=O)c1ccco1	-	11.6µM	-	-	-	-
SMILES	TDP1 cell CPT	TDP1 cell noCPT	HT1080NT lethal	HepG2 viability	HT1080 IDH1KD tx	TGFb inhibitor
CCOC(=O)c1ccc(S(=O)(=O)Nc2cc(C(=O)O)ccc2Cl)cc1	-	-	-	-	-	-
c1ccc(Cn2nnnc2C(c2cccs2)N2CCCCCC2)cc1 (configuration not stated)	-	-	-	-	-	-
COc1cccc(OCc2nc3ccccc3n2CCOc2ccc(C)cc2)c1	23µM	16µM	.	-	.	?
CCCN1CCC(C(=O)NC(c2ccc(Cl)cc2)c2ccsc2)CC1 (configuration not stated)	?	2.91µM	?	-	?	-
O=C1C(=Cc2ccco2)CCCC1=Cc1ccco1	23µM	?	-	-	-	-
CN1C=CC(=C[N+](=O)[O-])N(C)C1=O	-	-	-	-	-	-
OC(CSc1ccccc1)CN1CCN(c2ccccc2)CC1 (configuration not stated)	?	?	-	-	-	-
CC(C)CN1CCc2nc(Nc3ccc(F)cc3F)ncc2C1	-	?	.	-	.	-
COC(=O)[C@@]12C[C@@H](CC(=O)N3CCC(c4ccccc4)CC3)C(=O)N(Cc3cccc4ccccc34)C1=CCC(C)(C)C2	?	?	-	.	-	.
CC12CC(c3ccccc3O1)C(C(=O)N1CCOCC1)C(=O)N2 (configuration not stated)	-	-	-	-	-	-
CCCCC(=O)NC(=S)Nc1cccc(NC(=O)CC)c1	-	-	-	-	-	-
O=C(NC1CCCCCC1)C1CCN(C(=O)c2cccc(Cl)c2)CC1	-	-	-	-	-	-
CSc1ccccc1OCc1cc(C(=O)NC2CCc3ccccc32)no1 (configuration not stated)	-	-	-	-	-	-
Cc1ccc(CNC(=O)C2CCN(S(=O)(=O)c3ccc4[nH]c(=O)ccc4c3)CC2)cc1	-	-	.	-	.	-
COc1cccc(Cl)c1NC(=O)N1CCc2c([nH]c3ccccc23)C1C(F)(F)F (configuration not stated)	-	?	21µM	-	?	?
COc1ccc(C(CC(=O)NCc2ccccc2)C(C)C)cc1 (configuration not stated)	-	?	-	-	-	-
